Results from PubChem BioAssay (NCI).
The panel holds about 79,000 compounds, 15% with a hit somewhere; the sample as a whole holds those more often. Rule as the data show it: active = growth inhibition above about 70%; inactive = the rest.

Legend:
[1] = NCI Yeast Anticancer Drug Screen. Data for the rad50 strain (AID 155);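 also: 0% = growth of vehicle-only cultures of the same strain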; conditions: S. cerevisiae rad50 strain growth inhibition; at 50.0 µM; active compounds read high
Summary of the method: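 Cells are treated with compound, grown, and their growth is then scored against vehicle-only cultures of the same repair-deficient yeast strain.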

[2] = NCI Yeast Anticancer Drug Screen. Data for the mec2-1 strain (AID 157); conditions: S. cerevisiae mec2-1 strain, at 50.0 µM, active compounds read high
Summary of the method: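 Vehicle-treated cultures served as reference for growth inhibition of compound-exposed mec2-1 yeast.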

[3] = NCI Yeast Anticancer Drug Screen. Data for the sgs1 mgt1 strain (AID 161);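 also: 0% = growth of cultures given vehicle only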; conditions: S. cerevisiae sgs1 mgt1 strain, at 50.0 µM, active compounds read high
Summary of the method: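 Inhibition of yeast growth, normalised to vehicle-treated controls, is reported for a strain bearing genetic alterations in DNA damage repair.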

[4] = NCI Yeast Anticancer Drug Screen. Data for the cln2 rad14 strain (AID 165);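 also: 0% = growth equal to vehicle treated cultures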; conditions: S. cerevisiae cln2 rad14 strain, at 50.0 µM, active compounds read high
Summary of the method: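 Each compound was tested on cln2 rad14 yeast. Inhibition of growth was calculated against vehicle-exposed controls.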

[5] = NCI Yeast Anticancer Drug Screen. Data for the bub3 strain (AID 167); conditions: S. cerevisiae bub3 mutant strain, at 50.0 µM, active compounds read high
Summary of the method: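 Part of a panel of yeast mutants defective in DNA damage repair or cell cycle regulation. Each strain is grown with compound, and inhibition is calculated relative to solvent-treated cultures.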

[6] = NCI Yeast Anticancer Drug Screen. Data for the mlh1 rad18 strain (AID 175); conditions: S. cerevisiae mlh1 rad18 strain growth inhibition; at 50.0 µM; active compounds read high
Summary of the method: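 Vehicle-treated cultures served as the reference for growth inhibition in a yeast strain carrying DNA damage repair alterations exposed to each compound.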

Measured: growth inhibition

CN1C(=S)C2=C(c3ccccc3)N(C)C(=S)C2=C1c1ccccc1
inactive: [1] 6% | [2] -6.15% | [3] 10.5% | [4] 28.9% | [5] -2.3% | [6] 26.1%

Cc1ccccc1NC(=O)Oc1ccc2c(C)cc(=O)oc2c1
inactive: [1] -3% | [2] 12.2% | [3] 14.4% | [4] -17.2% | [5] 14.3% | [6] 24.9%

COC(C)C(NC=O)C(=O)O (configuration not stated)
inactive: [1] 18.8% | [2] 10.9% | [3] 7.45% | [4] 8.65% | [5] 9.95% | [6] 1.9%

CCC(CO)Nc1nc2c(c(=O)n(C)c(=O)n2C)n1CCO (configuration not stated)
inactive: [1] -21.9% | [2] -1.9% | [3] 1% | [4] 8.15% | [5] -14.7% | [6] -4.75%

CC(C)(C)CC(C)(C)c1ccc(OCCOc2ccc(C(=O)Nc3ccc([N+](=O)[O-])cc3)cc2)cc1
inactive: [1] 49.9% | [2] -0.3% | [3] 42.5% | [4] 6% | [5] -5.65% | [6] 22.9%

CCOc1ccc(C2=NN(CC)C(=O)C(C3C(=O)N(c4ccccc4)N=C3C)C2)cc1 (configuration not stated)
inactive: [1] 4.8% | [2] -7.3% | [3] -0.35% | [4] -30.9% | [5] -22.3% | [6] -10.2%

CCC1CC(O)c2ccccc2O1 (configuration not stated)
inactive: [1] -7.85% | [2] -4.2% | [3] -5.95% | [4] 8.85% | [5] -0.35% | [6] -1.65%

OCc1nc2ccccc2[nH]1
inactive: [1] 5.6% | [2] -4.5% | [3] -3.55% | [4] -27.2% | [5] 14.1% | [6] 3.3%

CCOC(=O)C1=C(c2ccccc2)N=c2ccccc2=S1C (configuration not stated)
inactive: [1] 7.25% | [2] -2.3% | [3] 18.1% | [4] -3.35% | [5] 5.1% | [6] 20.4%

CS(=O)(=O)Nc1cccc(C(=O)NN)c1
inactive: [1] -8.1% | [2] -16.2% | [3] -3.4% | [4] -11.3% | [5] -11.7% | [6] 14.4%

CCCCCOC(=S)S
inactive: [1] -2.6% | [2] 11.8% | [3] 32.7% | [4] -12.1% | [5] 13.4% | [6] 29.9%

Cc1cccc(CN(C)C)c1C=C(c1ccccc1)c1ccccc1
inactive: [1] 11.9% | [2] -1% | [3] 10.6% | [4] -0.05% | [5] 8.7% | [6] 33%

Cc1cccc2c1C(=O)C(C1OC(=O)c3ccccc31)C2 (configuration not stated)
inactive: [1] 7.15% | [2] 9.75% | [3] 1.5% | [4] -31% | [5] 13.5% | [6] -12.4%

COc1cccc(/C(CC(O)(C(F)(F)F)C(F)(F)F)=N\N(C)C)c1
inactive: [1] -30.6% | [2] -9.9% | [3] -8.7% | [4] -38.2% | [5] 1.5% | [6] -25.2%

CCOC(=O)C1C=C1C(C)(C)O (configuration not stated)
inactive: [1] -15.4% | [2] 9.3% | [3] -13.1% | [4] 1% | [5] 3.9% | [6] -32.9%

CCNC(=O)NCN1CCOCC1
inactive: [1] 26.2% | [2] -0.5% | [3] 16.9% | [4] 9.45% | [5] 0.4% | [6] 9%

COC(=O)C(NC(=O)c1ccccc1)C(C)=O (configuration not stated)
inactive: [1] 9.5% | [2] -0.7% | [3] -3.4% | [4] -35.4% | [5] -16.9% | [6] 10%

CC(C(=O)O)C(=O)NNc1ccccc1 (configuration not stated)
inactive: [1] 7.8% | [2] -17.9% | [3] -6.7% | [4] 8.4% | [5] -2.1% | [6] -16.4%

Nc1cc(CO)cc(Nc2c3ccccc3nc3ccccc23)c1
inactive: [1] 26.8% | [2] 7.35% | [3] -30.8% | [4] -6.95% | [5] 0.65% | [6] 48.5%

CC1CCCCc2nc3c(c(=O)n21)CCCC3 (configuration not stated)
inactive: [1] 9.3% | [2] -11.8% | [3] 34% | [4] 0.25% | [5] 25.6% | [6] 41%

Cn1c(Cc2ccccc2)c([N+](=O)[O-])c(=O)n(C)c1=O
inactive: [1] -0.2% | [2] -5.25% | [3] -2.1% | [4] -8.2% | [5] -6.35% | [6] -2.4%

O=C(O)CNC(=O)c1ccc2cc(C(=O)N3CC(CCl)c4ccc([N+](=O)[O-])cc43)[nH]c2c1 (configuration not stated)
inactive: [1] -6.45% | [2] -4% | [3] -3.95% | [4] -0.1% | [5] -34.3% | [6] -35%

N=C(Oc1ccccc1)c1ccccc1
inactive: [1] -1.95% | [2] -22.3% | [3] -12.6% | [4] -28.7% | [5] -13.1% | [6] 6.45%

CC(C)(O)/C=C\P(C)(=O)c1ccccc1 (configuration not stated)
inactive: [1] -30.9% | [2] -21.9% | [3] -4.7% | [4] 9.85% | [5] -32.5% | [6] -31.4%

CC(=O)CC(=O)Nc1ccc(C(=O)O)c(O)c1
inactive: [1] -14.2% | [2] -18.9% | [3] 8.4% | [4] -1.45% | [5] 32.1% | [6] -1%

CCCCCCC(C)(O)C(C)O (configuration not stated)
inactive: [1] 27.8% | [2] 8.5% | [3] 24.2% | [4] 14.9% | [5] 12.2% | [6] 9.2%

C=C1C(=O)OC2C[C@@]3(C)CCCC(=C)C3CC12 (some centres not stated)
inactive: [1] 21.4% | [2] 21.1% | [3] 32.1% | [4] 28.6% | [5] 20.6% | [6] 13%

COc1ccc(NC(=O)CSc2nnc(-c3ccc(NC(C)=O)cc3)o2)cc1
inactive: [1] 22.5% | [2] 2.2% | [3] 35.6% | [4] 22.2% | [5] 36% | [6] 0.55%

CN(C)CC1CCCC/C1=N\OC(=O)c1ccccc1 (configuration not stated)
inactive: [1] -6.9% | [2] -13.8% | [3] 4.15% | [4] 6.25% | [5] 5.8% | [6] 8.1%

Cc1nc2cccc([N+](=O)[O-])c2s1
inactive: [1] 15.2% | [2] 1.7% | [3] 28.4% | [4] 11.7% | [5] 17.4% | [6] 20.4%

O=C(O)CSSCC(=O)O
inactive: [1] -0.15% | [2] -16.6% | [3] -18.8% | [4] 23.1% | [5] -10.2% | [6] -24.5%

O=C1c2ccccc2C(=O)N1OCc1csc(-c2ccccc2)n1
inactive: [1] 5.5% | [2] 6.25% | [3] -4.2% | [4] 5.25% | [5] 0.95% | [6] 27.4%

COCC(O)CC#N (configuration not stated)
inactive: [1] 14.1% | [2] 4% | [3] -3.65% | [4] 7.65% | [5] 9.65% | [6] 3.9%

CCOC(=O)c1cc(C)[nH]c1C
inactive: [1] 2.65% | [2] -1.9% | [3] -0.55% | [4] -17.6% | [5] 23.2% | [6] 3.9%

COc1cc(C(=O)NC2CCc3cc(OC)c(OC)c(OC)c3-c3ccc(OC)c(=O)cc32)cc(OC)c1OC (configuration not stated)
inactive: [1] 26.4% | [2] -9.65% | [3] 3% | [4] 12.2% | [5] 0.05% | [6] 5.35%

ClC1C2c3ccccc3C1C1C2C2(c3ccccc3)OC1(c1ccccc1)c1ccccc12 (configuration not stated)
inactive: [1] 12.7% | [2] 1.65% | [3] -3.2% | [4] -60.1% | [5] -2% | [6] 0.2%

C/C=C(\C)C(=O)OCC1=CCC2CCC(O)N12 (configuration not stated)
inactive: [1] 5.75% | [2] 0.05% | [3] 0.1% | [4] 6.05% | [5] 10.1% | [6] 8.55%

NCC(=O)c1c[nH]c(=O)[nH]c1=O
inactive: [1] -8.85% | [2] -5.05% | [3] -12.2% | [4] -42.5% | [5] -10.3% | [6] 4.4%

COc1cc2c(cc1OC)-c1c(C)c3ccc(OC)c(NCCO)c3c[n+]1CC2
inactive: [1] -43.2% | [2] -10% | [3] -29.7% | [4] -17% | [5] -0.4% | [6] -8.3%

CNC(=S)NNc1ncnc2c1ncn2-c1ccc(C)cc1
inactive: [1] -30.4% | [2] 6.3% | [3] 5.45% | [4] 29.7% | [5] 11.4% | [6] 4.25%

CN1CCCC1
inactive: [1] 2.05% | [2] 8.8% | [3] -2.15% | [4] 1.1% | [5] 16.6% | [6] -8.2%

CC(=O)CC(=O)NCc1ccc2c(c1)OCO2
inactive: [1] -17.4% | [2] -9.2% | [3] -16.3% | [4] 3.75% | [5] -15.1% | [6] -11.8%
